Measurements reported in PubChem BioAssay (NCATS).
Inconclusive results are not listed. Entries that show only a call come without a potency. Active and inactive are the calls of the source. The call rests on the fitted dose curve; in most records, active means well fitted curve in the direction sought with a large enough effect; inconclusive means small, poorly fitted or top-dose-only effect, or another doubt; inactive means no such curve, though single readings can be large; an effect the other way counts as inactive or inconclusive.

Tests used:
[1] = Primary qHTS for inhibitors of nuclear receptor binding SET domain protein 2 (NSD2) in an isogenic RCH-ACV NSD2 p.E1099K mutant (9B) (AID 1645876)
[2] = Primary qHTS for inhibitors of nuclear receptor binding SET domain protein 2 (NSD2) in an RCH-ACV wild type WT cells (2C) (AID 1645877); further: potency means the concentration at half of the fitted maximal effect
Further: nearly all actives have a fitted effect of over 70% in size.

SMILES | Potency [1] | Potency [2]
C=CC1(C)CC(O)C2(CCC3C(C)(C(=O)O)CCCC3(C)C2=O)C1 (centres undefined) | inactive | inactive
C=C1CCC2C(OC(=O)C2(O)COC(C)=O)C2C(=C)C(O)CC12 (centres undefined) | inactive | inactive
OC[C@H]1O[C@@H](Oc2ccc3c(c2)OC[C@H]2c4cc5c(cc4O[C@@H]32)OCO5)[C@H](O)[C@@H](O)[C@@H]1O |  | 7.96 µM (active)
COc1cc(/C=C/C(=O)OC2CC(OC(C)=O)C(OC(C)=O)C3C2CCC2C(=O)OC(c4ccoc4)CC23C)ccc1O[C@@H]1O[C@H](CO)[C@@H](O)[C@H](O)[C@H]1O (some centres undefined) |  | inactive
CCC(=O)O[C@]1(C(=O)CCl)[C@@H](C)C[C@H]2[C@@H]3C[C@H](F)C4=CC(=O)C=C[C@]4(C)[C@@]3(F)[C@@H](O)C[C@@]21C |  | inactive
CC(C)C1=CC2=CCC3[C@](C)(CCC[C@@]3(C)C(=O)O)C2CC1O (some centres undefined) | inactive | inactive
